Values quoted from earlier work, collected in PubChem BioAssay AID977608.
Hit rate of the full screen: of about 4,300 compounds, about 4,300 (100%) were called active. The limit is not given here; nearly all actives have IC50 up to about 1400 µM. The set was probably picked from earlier hits. This is one part of the list. Starred links: 1 amine or outer side, 2 acyl side, 3 side chain; linkers in the order of their positions; H or OH if unused. Non-standard residues stand in square brackets, D forms with d. Residues, ends and D or L forms follow the SMILES beside them. X1 = O=C([C@H](Cc1ccc(C(F)(F)[P+](O)(O)O)cc1)N[*:1])[*:2]

Assay: literature IC50 values for PDB complexes, PDB-derived complexes (AID 977608)
Conditions: PDB protein-ligand complexes

Compound: CC(C)C[C@H](NC(=O)[C@H](C)NC(=O)[C@H](CC(N)=O)NC(=O)[C@H](CCC(=O)O)NC(=O)[C@@H](NC(=O)[C@H](C)NC(=O)[C@@H](NC(=O)[C@H](Cc1cnc[nH]1)NC(=O)[C@@H](N)CO)C(C)C)C(C)C)C(=O)O
- IC50 (protein: HLA class I histocompatibility antigen, B-39 alpha chain, PDB entry 4o2e): 0.01 µM (active)

Compound: H-HVAVENAL-OH
- IC50 (protein: HLA class I histocompatibility antigen, B-39 alpha chain, PDB entry 4o2f): 0.387 µM (active)

Compound: O=C(CC[C@H](NC(=O)c1ccc(C#Cc2ccccc2)cc1)C(=O)NO)NCCCO
- IC50 (protein: UDP-3-O-[3-hydroxymyristoyl] N-acetylglucosamine deacetylase, PDB entry 4j3d): 0.0053 µM (active)

Compound: CCCCn1c(-c2c(C)ccc3[nH]ncc23)c[n+]2c3c(=O)[nH]c(=O)n(C)c3[nH]c12
- IC50 (protein: EPH receptor A3, PDB entry 4gk4): 0.014 µM (active)

Compound: H-AAAAAAA-OH
- IC50 (protein: Insulin-degrading enzyme(IDE), PDB entry 2jbu): 400 µM (active)

Compound: COc1ccc2c(c1)C1=NN(C(=O)CO)[C@H](c3ccc(OC(F)(F)F)c(F)c3)[C@@H]1CC2
- IC50 (protein: Receptor-interacting serine/threonine-protein kinase 1 (C34A, C127A, C233A, C240A mutation), PDB entry 4iti): 0.44 µM (active)

Compound: O=C(O)/C(S)=C/c1c(Cl)ccc(Cl)c1Cl
- IC50 (protein: Beta-lactamase 2 BcII MBL, PDB entry 4tyt): 0.02 µM (active)

Compound: CC(C)C[C@H](C[P+](O)(O)[C@@H](N)CCc1ccccc1)C(=O)N[C@@H](Cc1c[nH]c2ccccc12)C(N)=O
- IC50 (protein: Endoplasmic reticulum aminopeptidase 2, PDB entry 4jbs): 0.011 µM (active)

Compound: O=C1NCc2ccc(Cl)cc21
- IC50 (protein: Chymase, PDB entry 4k5z): 1000 µM (active)

Compound: O=C(c1ccc(O)cc1)N1CCOCC1
- IC50 (protein: Heat shock protein HSP 90-alpha, PDB entry 4egh): 550 µM (active)

Compound: N=Cc1ncc(C(=O)NCc2ccccc2)cn1
- IC50 (protein: Protease AVP2, PDB entry 4pid): 24 µM (active)

Compound: Nc1nonc1C(=O)c1cccc(OCc2nc3ccccc3[nH]2)c1
- IC50 (protein: Adenylate cyclase type 10 hsolAC, PDB entry 4oya): 0.36 µM (active)

Compound: Nc1nonc1C(=O)c1ccccc1
- IC50 (protein: Adenylate cyclase type 10 hsolAC, PDB entry 4oyi): 19 µM (active)

Compound: COc1cccc(C(=O)c2nonc2N)c1
- IC50 (protein: Adenylate cyclase type 10 hsolAC, PDB entry 4oym): 11 µM (active)

Compound: CCOC(=O)COc1cccc(C(=O)c2nonc2N)c1
- IC50 (protein: Adenylate cyclase type 10 hsolAC, PDB entry 4oyb): 1.6 µM (active)

Compound: CCCCn1cc[n+](CC(O)([P+](O)(O)O)[P+](O)(O)O)c1
- IC50 (protein: Farnesyl pyrophosphate synthase, PDB entry 4ga3): 0.03 µM (active)

Compound: CCCCCCCCCCCCCCCn1cc[n+](CC(O)([P+](O)(O)O)[P+](O)(O)O)c1
- IC50 (protein: Squalene synthase, HsSQS, PDB entry 3wci): 0.27 µM (active)

Compound: CCCCCCCCCCCCCCCn1cc[n+](CC([P+](O)(O)O)[P+](O)(O)O)c1
- IC50 (protein: Squalene synthase, HsSQS, PDB entry 3wcl): 0.26 µM (active)
- IC50 (protein: Squalene synthase, TcSQS, PDB entry 3wcg): 0.14 µM (active)

Compound: FC(F)(F)c1ccc(CNc2ccc(Cc3c[nH]c4ncccc34)cn2)cc1
- IC50 (protein: Mast/stem cell growth factor receptor Kit, PDB entry 4hvs): 0.016 µM (active)

Compound: COc1cnc2[nH]cc(Cc3ccc(NCc4ccc(C(F)(F)F)cc4)nc3)c2c1
- IC50 (protein: Macrophage colony-stimulating factor 1 receptor (C667T, C830S, C907T mutation), PDB entry 4hw7): 0.062 µM (active)

Compound: S=CNc1ccc2oc(C3=NCCN3)cc2c1
- IC50 (protein: Chitinase A(W275G mutant), PDB entry 3as3): 160 µM (active)

Compound: CC(C)C[C@H]1NC(=O)[C@@H](Cc2c[nH]c3ccccc23)NC(=O)[C@@H](CCC(N)=O)NC(=O)[C@@H](Cc2c[nH]c3ccccc23)NC(=O)[C@@H](CCC(=O)O)NC(=O)[C@H]2CCCN2C(=O)[C@@H](CO)NC(=O)[C@@H](CCC(=O)O)NC(=O)[C@H](NC(=O)[C@@H](C)NC(=O)CNC(=O)[C@H](N)CCCCN)CSSC[C@H](C(=O)N[C@H](C)C(=O)N[C@H](C)C(=O)O)NC1=O
- IC50 (protein: gp41 N-peptide, PDB entry 2r3c): 2.2 µM (active)

Compound: C[C@@H]1NC(=O)[C@@H]2CSSC[C@H](NC(=O)CN)C(=O)N[C@@H](CSSC[C@@H](C(N)=O)NC(=O)[C@H](CCCNC(N)N)NC(=O)[C@H](Cc3c[nH]c4ccccc34)NC1=O)C(=O)N[C@@H](CO)C(=O)N[C@@H](CC(=O)O)C(=O)N1CCC[C@H]1C(=O)N[C@@H](CCCNC(N)N)C(=O)N2
- IC50 (protein: nicotinic acetylcholine receptor homolog AChBP, PDB entry 2c9t): 0.033 µM (active)

Compound: CC(=O)NCC(=O)N[C@H](C)C(=O)N[C@@H]1CSSC[C@H](C(=O)N[C@H](C)C(=O)N[C@H](C)C(=O)O)NC(=O)[C@@H](CC(C)C)NC(=O)[C@@H](Cc2c[nH]c3ccccc23)NC(=O)[C@@H](C)NC(=O)[C@@H](Cc2c[nH]c3ccccc23)NC(=O)[C@@H](CCC(=O)O)NC(=O)[C@@H](CCCNC(N)N)NC(=O)[C@@H](Cc2cnc[nH]2)NC(=O)[C@@H](CCCNC(N)N)NC(=O)[C@@H](C)NC(=O)[C@@H](CCC(=O)O)NC1=O
- IC50 (protein: IQN17, PDB entry 1czq): 29 µM (active)

Compound: Cc1c(C(=O)O)cccc1-c1nc2nc(N)nc(OCC3CCCCC3)c2[nH]1
- IC50 (protein: CYCLIN-DEPENDENT KINASE 2, CDK2, PDB entry 4cfu): 100 µM (active)

Compound: CNC(=O)NC(N)NCCC[C@H](NC(=O)Cn1nncc1CO/N=C/c1ccnc2ccccc12)C(=O)N(Cc1ccccc1)Cc1ccccc1 (some centres not stated)
- IC50 (protein: Chitinase B, PDB entry 3wd1): 0.022 µM (active)

Compound: CNC(=O)NC(N)NCCC[C@H](NC(=O)CN=[N+]=[N-])C(=O)N(Cc1ccccc1)Cc1ccccc1 (some centres not stated)
- IC50 (protein: Chitinase B, PDB entry 3wd2): 0.58 µM (active)

Compound: H-SIGKAFKILGYPD-OH
- IC50 (protein: G Protein Beta:Gamma Heterodimer, PDB entry 1xhm): 0.47 µM (active)

Compound: H-DVFYPYPYASGS-OH
- IC50 (protein: concanavalin A(ConA), PDB entry 1jyi): 100 µM (active)

Compound: CC(C)C[C@H](NC(=O)[C@H](CCCCN)NC(=O)[C@H](CCC(=O)O)NC(=O)[C@H](Cc1ccc(O)cc1)NC(=O)[C@H](C)NC(=O)[C@@H]1CCCN1C(=O)[C@@H]1CCCN1C(=O)[C@H](C)N)C(=O)N[C@@H](CO[P+](O)(O)O)C(=O)N[C@@H](C)C(=O)N[C@@H](CCC(=O)O)C(=O)N[C@@H](CCC(N)=O)C(=O)N[C@@H](CO)C(=O)N1CCC[C@H]1C(=O)N1CCC[C@H]1C(=O)O
- IC50 (protein: MHC class II molecule HLA-DR1, PDB entry 3l6f): 0.102 µM (active)

Compound: C[C@H](NC(=O)[C@@H](N)CCC(=O)O)C(=O)N[C@@H](CCC(N)=O)C(=O)N[C@@H](Cc1ccc(C(F)(F)[P+](O)(O)O)cc1)C(=O)N[C@@H](CCC(N)=O)C(=O)N1CCC[C@H]1C(=O)O (H-EAQ[X1]QP-OH)
- IC50 (protein: TYROSINE-PROTEIN PHOSPHATASE NON-RECEPTOR TYPE 1, PTP1B, PDB entry 3zmq): 0.36 µM (active)
